# Measured values taken from PubChem BioAssay (NCI).
# About 83,000 compounds went through this panel and 20% of them were active in at least one assay; those are over-represented in the sample as a whole.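 Cell lines were cultured in 96-well plates, exposed to a single compound concentration, and assessed for percent growth 48 hours later.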 Values without a mark were called inactive. Activity calls are given as the source filed them. Rule for the calls: active = growth percent below 10; inactive = the rest.
# Test system: OVCAR-4 ovarian
# Test: NCI-60 one-dose screen, 48 h (100 = growth as untreated, 0 = no growth, -100 = all killed)
# Details: 10 µM
row,SMILES,growth
1,Oc1cccc(-c2nc3sccn3c2-c2ccncn2)c1,114%
2,CCOC(=O)c1cc(C(=O)c2cc(OC)c(OC)c(OC)c2)n2ccc(-c3cc[n+](CC(=O)c4cc(OC)c(OC)c(OC)c4)cc3)cc12,-33.2% (active)
3,C[C@H]1[C@H](OC(=O)CCC(=O)O)O[C@@H]2O[C@]3(C)CC[C@H]4[C@H](C)CC[C@@H]1[C@@]24OO3,37.6%
4,COc1ccc(C(=O)N/N=C/c2cc(C(F)(F)F)ccc2Cl)cc1,91.7%
5,COc1ccc(-c2cc(-c3ccc(Cl)cc3)nc(SCCCC(=O)NO)n2)cc1OC,19.1%
6,CCC(=O)OC1CCC2C3CCC(=O)OC3C(C)(CCC(=O)O)CC12C (configuration not stated),65.8%
7,OCC1OC(n2ccc3c(NO)ncnc32)C(O)C1O (configuration not stated),-5.14% (active)
8,CC(C)(C)c1ccc(S(=O)(=O)N[C@H]2CC[C@H]3[C@@H]4CCc5cc(O)c([N+](=O)[O-])cc5[C@H]4CC[C@]23C)cc1,10.3%
9,COc1cc(-c2nn(-c3cccc(NC(=O)CCNc4ccc(N5CCOCC5)cc4)c3)cc2-c2ccncc2)ccc1Cl,26%
10,COc1cc(-c2nn(-c3cccc(NC(=O)CN4CCOCC4)c3)cc2-c2cccnc2)ccc1Cl,101%
11,O=C(CCCSc1nc(-c2ccccc2)cc(-c2ccc(Cl)cc2)n1)NO,22.3%
12,CC(C)N(CCOc1cccc(-c2nc3sccn3c2-c2ccnc(S(C)(=O)=O)n2)c1)C(C)C,64.5%
13,O=C(CCC(C(=O)c1ccccc1)c1ccccc1)c1ccccc1 (configuration not stated),91.2%
14,COc1ccc(-c2csc(NC(=O)c3ccc(Cc4n[nH]c(=O)c5cccnc45)cc3)n2)cc1,94.5%
15,COc1cc(-c2nn(-c3cccc(NC(=O)CCN4CCN(Cc5ccccc5)CC4)c3)cc2-c2ccncc2)ccc1Cl,36.2%
16,COc1cc2cc(Oc3ccc(NC(=O)c4cc(C(F)(F)F)cc(C(F)(F)F)c4)cc3)c(C)nc2cc1OC,52.4%

row,SMILES,growth
1,C[C@]12CCC3c4ccc(O)cc4C[C@@H](CCCCCCCCCS(=O)CCCC(F)(F)C(F)(F)F)C3C1CC[C@@H]2O (some centres not stated),66.2%
2,Cc1cc(Cl)ccc1Nc1nc(C(F)(F)F)ccc1C(=O)N/N=C/c1cccc(O)c1,33.8%
3,COc1cc(C(=O)/C=C/c2c[nH]c3ccccc23)cc(OC)c1OC,49.4%
4,CCOC(=O)CC(S(=O)(=O)c1ccccc1)S(=O)(=O)c1ccccc1,94%
5,CCNCC(=O)Nc1ccc(C(=O)OCC)cc1,102%
6,CCCc1cn(CC(=O)Nc2nc3ccccc3s2)nn1,109%
7,COc1cc2cc(Oc3ccc(NC(=O)Nc4ccc(Cl)c(C(F)(F)F)c4)cc3)c(C)nc2cc1OC,17.1%
8,COc1cc(/C=C2\CCCC3=C2NC(N)=NC3c2cc(OC)c(OC)c(OC)c2)cc(OC)c1OC (configuration not stated),27%
9,COc1ccc(-c2cc(-c3ccc(Cl)cc3)nc(SCCCCCCC(=O)NO)n2)cc1OC,70.5%
10,COc1cc2ncnc(NC3CCC(O)CC3)c2cc1OC (configuration not stated),103%
11,COc1cc(C)ccc1Oc1nc(Nc2ccc(N3CCOCC3)cc2)ncc1NC(=O)Nc1cc(C(F)(F)F)cc(C(F)(F)F)c1,66.3%
12,CCC(C)[C@H](NC(C)=O)C(=O)N[C@@H](CCCNC(=N)N)C(=O)N[C@@H](CCCCN)C(=O)N[C@@H](CC1CCC(O)CC1)C(=O)NC(C(=O)N[C@@H](CCSC)C(=O)N[C@@H](CCCNC(=N)N)C(=O)N[C@@]1(C)CCC/C=C\CCC[C@@](C)(C(=O)NC(C(=O)N[C@@H](CCC(=O)O)C(=O)N[C@@H](CC(C)C)C(=O)N[C@H](C(=O)N[C@@H](CCC(=O)O)C(N)=O)C(C)C)[C@@H](C)O)NC(=O)[C@H](CCC(N)=O)NC(=O)[C@H](CC(C)C)NC(=O)[C@H](CC(C)C)NC1=O)[C@@H](C)O (some centres not stated),100%
13,CN1C(=O)C2(Nc3cc(Cl)ccc3S2)c2cc(Cl)ccc21 (configuration not stated),70.3%
14,CC(=O)Nc1ccc2c(c1)C(=O)c1cccc(C(=O)O)c1-2,108%
15,O=C(CNc1nnc(-c2cccnc2SCc2ccccc2)s1)Nc1nc(Cl)cc(Cl)n1,103%
16,CCOC(=O)c1cc(C(=O)c2cc(OC)c(OC)c(OC)c2)n2nc(C)ccc12,51.8%
